Screening data as filed in PubChem BioAssay.
IDE exosite inh: displaces the probe from the exo-site of human IDE; P14735; purified IDE, FL-6b probe fluorescence polarization; stronger effect = lower value; z-score at 20 µM; 17,000 compounds, 6.3% hits; AID 1259349;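 active = z-score of -3 or lower, meaning strong loss of probe binding signal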;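 also: His-tagged human IDE residues 42-1019 made in E. coli with 30 nM FL-6b probe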
Target sequence (P14735 42-1019 limits assumed): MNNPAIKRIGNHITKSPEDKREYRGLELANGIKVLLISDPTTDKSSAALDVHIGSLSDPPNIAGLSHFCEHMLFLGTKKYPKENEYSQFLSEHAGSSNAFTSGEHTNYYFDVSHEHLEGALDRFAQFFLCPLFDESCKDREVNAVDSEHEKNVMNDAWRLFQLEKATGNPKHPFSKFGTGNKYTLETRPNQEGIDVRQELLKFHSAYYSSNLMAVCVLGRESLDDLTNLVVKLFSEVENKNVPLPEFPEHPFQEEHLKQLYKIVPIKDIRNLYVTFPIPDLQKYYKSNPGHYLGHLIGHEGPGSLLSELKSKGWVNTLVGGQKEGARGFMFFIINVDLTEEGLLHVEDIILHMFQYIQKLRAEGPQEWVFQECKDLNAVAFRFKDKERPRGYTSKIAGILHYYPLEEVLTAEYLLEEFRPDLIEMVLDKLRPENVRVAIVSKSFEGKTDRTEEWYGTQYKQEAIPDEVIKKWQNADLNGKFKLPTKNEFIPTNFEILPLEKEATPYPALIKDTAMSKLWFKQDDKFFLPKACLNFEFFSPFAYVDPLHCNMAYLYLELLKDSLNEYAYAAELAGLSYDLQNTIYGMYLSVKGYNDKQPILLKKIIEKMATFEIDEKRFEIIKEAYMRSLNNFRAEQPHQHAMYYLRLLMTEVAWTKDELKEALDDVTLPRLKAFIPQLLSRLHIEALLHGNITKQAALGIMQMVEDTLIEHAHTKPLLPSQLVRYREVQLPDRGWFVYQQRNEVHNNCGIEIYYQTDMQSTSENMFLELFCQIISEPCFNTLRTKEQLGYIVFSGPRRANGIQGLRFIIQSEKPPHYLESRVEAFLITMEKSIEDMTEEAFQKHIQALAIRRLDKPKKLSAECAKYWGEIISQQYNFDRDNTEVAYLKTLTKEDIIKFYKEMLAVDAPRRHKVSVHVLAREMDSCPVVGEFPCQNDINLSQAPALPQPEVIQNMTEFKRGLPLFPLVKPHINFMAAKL
Each line names hits and unclear results; the compound was inactive in the other large screens. This excerpt belongs to a sample that is enriched for hits.

COc1ccccc1C#Cc1ccc([C@@H]2[C@H](CO)N3CCCCN(C(=O)C4CCC4)C[C@@H]23)cc1	IDE exosite inh -10.5
COCC(=O)N1CC(=O)N2[C@H](C1)[C@@H](c1ccc(C#CC3CCCCC3)cc1)[C@@H]2CO	IDE exosite inh -10.6
O=C1CN(Cc2ccccc2)C[C@H]2[C@H](c3ccc(-c4ccccc4F)cc3)[C@@H](CO)N12	none
CCCNC(=O)N1CC(=O)N2[C@@H](CO)[C@@H](c3ccc(C#Cc4ccccc4)cc3)[C@@H]2C1	none
COc1ccc2c3c(n(C)c2c1)[C@@H](CO)N(C(=O)Nc1ccc(F)cc1)CC31CN(S(=O)(=O)c2cn(C)cn2)C1	none
COc1ccc(NC(=O)N2CCC3(CC2)CN(C(=O)CN2CCOCC2)[C@@H](CO)c2[nH]c4cc(OC)ccc4c23)cc1	none
O=C(c1cccc(F)c1)N1CC(=O)N2[C@H](C1)[C@@H](c1ccc(-c3ccccc3)cc1)[C@@H]2CO	IDE exosite inh -3.42
O=C(c1ccc(F)cc1)N1CC(=O)N2[C@H](CO)[C@@H](c3ccc(C#Cc4ccc(F)cc4)cc3)[C@@H]2C1	none
O=C(c1ccccc1F)N1CC(=O)N2[C@H](C1)[C@@H](c1ccc(-c3ccccc3)cc1)[C@@H]2CO	IDE exosite inh -3.25
CCC(=O)N1[C@H](CO)[C@H](c2ccc(-c3cccc(OC)c3)cc2)[C@H]1CNC(C)=O	none
COc1ccc2c3c([nH]c2c1)[C@@H](CO)N(C(=O)Nc1ccc(F)cc1)CC31CN(S(=O)(=O)c2ccc(C)cc2)C1	none
CCCNC(=O)N1[C@@H](C#N)[C@H](c2ccc(C3=CCCCC3)cc2)[C@@H]1CO	none
COc1cccc(C(=O)Nc2ccc3c(c2)C(=O)N(C)[C@H]2CC[C@@H](CC(=O)N[C@H](C)c4ccccc4)O[C@@H]2CO3)c1	IDE exosite inh -3.58
CCS(=O)(=O)N1CC(=O)N2[C@H](CO)[C@@H](c3ccc(C#CC4CCCC4)cc3)[C@H]2C1	none
C[C@@H]1CN([C@@H](C)CO)C(=O)c2c(c3ccccc3n2C)-c2ccccc2CO[C@H]1CN(C)Cc1cccc(C(=O)Nc2ccccc2N)c1	none
COc1ccccc1NC(=O)N1CCCCN2[C@H](CO)[C@@H](c3ccc(C#Cc4ccccc4)cc3)[C@H]2C1	none
COCc1cn(CC[C@@H]2CC[C@@H](NC(=O)Nc3c(C)noc3C)[C@H](CO)O2)nn1	none
O=C(c1ccccc1)N1CC(=O)N2[C@H](C1)[C@@H](c1ccc(C#Cc3ccccc3)cc1)[C@@H]2CO	none
O=C(c1ccccc1F)N1CC(=O)N2[C@H](C1)[C@H](c1ccc(C#Cc3ccccc3)cc1)[C@@H]2CO	IDE exosite inh -3.36
O=C(Cc1ccccc1)N1CC(=O)N2[C@H](CO)[C@@H](c3ccc(C#Cc4ccccc4)cc3)[C@H]2C1	none
Cc1cccc(-c2ccc([C@H]3[C@H]4CN(C(=O)c5ccc6c(c5)OCO6)CCCCN4[C@H]3CO)cc2)c1	none
O=C(c1ccccc1F)N1CC(=O)N2[C@H](CO)[C@@H](c3ccc(C#Cc4ccccc4)cc3)[C@@H]2C1	none
CCC(=O)N1[C@H](CO)[C@H](c2ccc(C3=CCCC3)cc2)[C@H]1CNCC1CCCC1	none
C[C@H]1CC(=O)N[C@@H](c2ccccc2)C/C=C\C[C@H](c2ccccc2)NC1=O	none
Cc1cccc(-c2ccc([C@@H]3[C@@H](CO)N4CCCCN(CCC(F)(F)F)C[C@@H]34)cc2)c1	none
COCC#Cc1ccc([C@H]2[C@H](CO)N3C(=O)CN(C(=O)CN4CCOCC4)C[C@@H]23)cc1	none
CN1C(=O)c2cc(NC(=O)c3cnccn3)ccc2OC[C@H]2O[C@@H](CC(=O)N[C@H]3CCN(Cc4ccccc4)C3)CC[C@H]21	none
O=C(c1cccc(F)c1)N1CCCCN2[C@H](CO)[C@@H](c3ccc(/C=C/c4ccccc4)cc3)[C@@H]2C1	none
CCC(=O)N1[C@H](CO)[C@H](c2ccc(C#CC3CCCCC3)cc2)[C@@H]1CNC(C)C	none
CCCC#Cc1ccc([C@@H]2[C@@H](CO)N3CCCCN(CC4CC4)C[C@H]23)cc1	none
CCCC(=O)Nc1ccc2c(c1)C(=O)N(C)[C@@H]1CC[C@@H](CC(=O)NCc3cccc(F)c3)O[C@@H]1CO2	none
CN(C)CC(=O)N1[C@H](C#N)[C@H](c2ccc(-c3ccccc3F)cc2)[C@@H]1CO	none
COc1cccc(CN2CCCCN3[C@H](C2)[C@H](c2ccc(-c4cccnc4)cc2)[C@@H]3CO)c1	none
COc1ccc(-c2ccc([C@@H]3[C@@H](C#N)N(C(=O)CN(C)C)[C@@H]3CO)cc2)cc1	none
CN(C)CC(=O)N1[C@H](CO)[C@@H](c2ccc(-c3ccccc3F)cc2)[C@@H]1C#N	IDE exosite inh -3.42
COc1ccc(-c2ccc([C@H]3[C@@H](CO)N4CCCCN(CC5CCOCC5)C[C@@H]34)cc2)cc1	none
O=C(c1ccccn1)N1CC2(C1)[C@@H](c1ccccc1)[C@@H](CO)N2Cc1ccc(F)cc1	none
CN1CCCCN2[C@@H](CO)[C@@H](c3ccc(-c4ccc(F)cc4)cc3)[C@@H]2C1	none
C[C@@H]1CN([C@@H](C)CO)C(=O)c2ccccc2-c2ccccc2CO[C@H]1CN(C)S(=O)(=O)c1cccs1	none
CN1C(=O)c2cc(NC(=O)c3cccc(Cl)c3)ccc2OC[C@@H]2O[C@@H](CC(=O)NC3CCCCC3)CC[C@H]21	none
COc1ccc(C#Cc2ccc([C@@H]3[C@@H](CO)N4C(=O)CN(C(=O)NC(C)C)C[C@H]34)cc2)cc1	none
COc1ccc2c3c([nH]c2c1)[C@H](CO)N(C(=O)C1CCOCC1)CC31CCN(S(C)(=O)=O)CC1	none
O=C(Nc1ccc(F)cc1)N1CC(=O)N2[C@H](CO)[C@@H](c3ccc(C#Cc4ccccc4)cc3)[C@H]2C1	none
N#C[C@H]1N[C@H](CO)[C@@H]1c1ccc(-c2cccc(F)c2)cc1	none
O=C(Cc1ccccc1)N1CC(=O)N2[C@@H](CO)[C@H](c3ccc(C#CCc4ccccc4)cc3)[C@@H]2C1	none
COc1ccccc1NC(=O)N1CC(=O)N2[C@H](CO)[C@@H](c3ccc(C#Cc4ccc(F)cc4)cc3)[C@@H]2C1	none
C/C=C/c1ccc([C@@H]2[C@H](CO)N(S(C)(=O)=O)[C@H]2CN(CC)C(C)=O)cc1	none
O=C(c1cccnc1)N1CC(=O)N2[C@H](CO)[C@H](c3ccc(-c4cccnc4)cc3)[C@H]2C1	none
C[C@@H]1CN([C@@H](C)CO)C(=O)c2cc(N(C)C)ccc2O[C@@H]1CN(C)Cc1ccc(Oc2ccccc2)cc1	none
CCC(=O)N1CCCCN2[C@H](CO)[C@@H](c3ccc(/C=C/c4ccccc4)cc3)[C@H]2C1	none
CCC(=O)N1CCCCN2[C@@H](CO)[C@H](c3ccc(/C=C/c4ccccc4)cc3)[C@@H]2C1	IDE exosite inh -7.2
O=C(Cc1ccccc1)N1CC(=O)N2[C@H](CO)[C@@H](c3ccc(C#CCc4ccccc4)cc3)[C@@H]2C1	none
CO[C@H]1CN(C)C(=O)c2cc(NC(C)=O)ccc2OC[C@@H](C)N(S(C)(=O)=O)C[C@@H]1C	none
CCCNC(=O)N1CC(=O)N2[C@@H](CO)[C@@H](c3ccc(C#Cc4cccc(F)c4)cc3)[C@@H]2C1	none
CC(=O)N1CCCCN2[C@H](CO)[C@@H](c3ccc(-c4ccc(C)cc4)cc3)[C@H]2C1	none
c1cncc(-c2ccc(C3[C@@H]4CN(Cc5ccc6c(c5)OCO6)C[C@H]3N4)cc2)c1 (stereo not given in full)	none
Cc1ccccc1-c1ccc([C@H]2[C@H]3CN(C(=O)NC4CCCC4)CCCCN3[C@H]2CO)cc1	IDE exosite inh -5.7
O=C(CN1CCOCC1)N1CCCCN2[C@@H](CO)[C@@H](c3ccc(-c4ccccc4F)cc3)[C@@H]2C1	IDE exosite inh -5.08
O=C(NC1CCCC1)N1CCCCN2[C@@H](CO)[C@H](c3ccc(-c4cccnc4)cc3)[C@@H]2C1	none
COCC(=O)N1CC(=O)N2[C@H](C1)[C@@H](c1ccc(C#Cc3cccnc3)cc1)[C@@H]2CO	none
